According to PubChem BioAssay (NCATS):
Results filed as inconclusive are left out. The source made the active and inactive calls. Calls follow the shape of the dose curve; as a rule, active = well fitted cell-killing curve with a large enough effect; inconclusive = small, poorly fitted or top-dose-only effect, or effect the other way; inactive = no such curve, though single readings can be large or run the other way.

Test: Viability qHTS for spleen associated tyrosine kinase inhibitor (SYKi) drug resistant MV4-11 cells (AID 1963824); also: nearly all actives have a fitted effect of over 35% in size
Conditions: SYKi-resistant MV4-11 viability, CellTiter-Glo, 72 h; series mostly up to 45 µM; viability, % of control: at the top concentration
In short: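 SYK-inhibitor-resistant MV4-11 AML cells were seeded at 500 per well onto compound and cultured 72 hours (37 °C, 5% CO2). CellTiter-Glo was then added, and after 10 min at room temperature, luminescence gave viability.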
Potency is read from the fitted curve at half-maximal effect.

Row | SMILES | Potency | viability, % of control
1 | COC(=O)C#Cc1ccc([N+](=O)[O-])cc1 | 2.59 µM (active) | 
2 | COc1cc(N2CCN(C)CC2)ccc1Nc1ncc2c(n1)N(C)c1ccccc1C(=O)N2 | 13.2 µM (active) | 
3 | CC(=O)NC1=NN(C(C)=O)C(C)(c2ccccc2)S1 (stereo not given) | 2.59 µM (active) | 
4 | O=C(O)c1cccc(CN2C(=O)/C(=C(\c3ccccc3)c3ccc(Cl)cc3)c3ccccc32)c1 | 20.6 µM (active) | 
5 | O=c1[nH]ccc2c(S(=O)(=O)N3CCCNCC3)cccc12 |  | 81% (inactive)
6 | CCC(C)/C=C(C)/C=C/C1=CC2=C(Cl)C(=O)C(C)(O)C(=O)C2(O)C(OC)O1 (stereo not given) | 10 µM (active) | 
7 | CC(C)=CCc1c(O)cc2oc3cc(C)cc(O)c3c2c1C | 23.1 µM (active) | 
8 | CCN(CC)CCNC(=O)c1c(C)[nH]c(/C=C2\C(=O)Nc3ccc(Cl)cc32)c1C | 0.0146 µM (active) | 
9 | Cc1c(-c2ccc3c(c2)OCO3)oc2ccc(C(O)C(C)O)cc12 (stereo not given) | 12.8 µM (active) | 
10 | CN1CCc2cccc3c2[C@H]1Cc1ccc(O)c(O)c1-3 | 3.76 µM (active) | 
11 | COc1c2c(c(C)c3c1C(=O)OC3)OC1(C)CC(O)C(C(C)(C)O)C(C)(CCC(=O)O)C1C2 (stereo not given) | 3.17 µM (active) | 
12 | O=C(c1ccccc1)c1ccc2nc(NC(=O)c3csc(C4CCN(c5ncnc6ccsc56)CC4)n3)[nH]c2c1 | 2.31 µM (active) | 
13 | O=S(=O)(/N=C/c1c(O)ccc2ccccc12)c1cccs1 |  | 86.6% (inactive)
14 | O=C(NO)c1ccc(CC(=O)N(CCO)c2ccccc2)cc1 | 16.4 µM (active) | 
15 | CC1(C)NC2N(C1=O)c1ccccc1C2(O)CC(C(=O)O)n1cnc2ccccc2c1=O (stereo not given) |  | 95.7% [at 17.3 µM] (inactive)
